# Bioassay records from PubChem BioAssay.
# KB-3-1 cytotox = qHTS assay for MDR1-selective chemotherapeutics: Primary screen using the parental adenocarcinoma cell KB-3-1. Potency, µM (top dose mostly 46.1 µM), hits mostly cytotoxic. KB-3-1 viability, CellTiter-Glo ATP luminescence, 72 h. 400,000 tested, 1.4% active; also: % is scaled to controls: 0 for no effect and ±100 for the full control effect; nearly all actives have a fitted effect of over 60% in size
#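 Using CellTiter-Glo luminescence, growth of non-resistant KB-3-1 adenocarcinoma cells is assessed 72 h after pin-tool compound addition at 37 °C. Normalized responses across the concentration series yield fitted curves.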
# KB-V1 cytotox = qHTS assay for MDR1-selective chemotherapeutics: Primary screen using the drug-selected MDR subline cells KB-V1; KB-V1 MDR cells viability, CellTiter-Glo, 72 h; 400,000 tested, 3.4% active; Potency, µM (highest dose often 46.1 µM), most hits filed as cytotoxic; also: % is scaled to controls: 0 for no effect and ±100 for the full control effect; nearly all actives have a fitted effect of over 60% in size
#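 Luminescent ATP read-out (CellTiter-Glo, 10 min) measures survival of drug-selected KB-V1 MDR cells after 72 h, 37 degrees C compound exposure. Medium: phenol-red-free DMEM, 10% FBS. Values from fitted concentration-response curves.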
# MCF10A rereplic = A quantitative high throughput screen for small molecules that induce DNA re-replication in MCF 10a normal breast cells. AID 624296, 2012. MCF 10A DNA re-replication, Hoechst nuclear intensity, 48 h. 350,000 tested, 2.9% active. Potency, µM (top dose mostly 46.1 µM), without a hit: at the highest dose activity, positive = re-replication, most hits filed as activators; also: % of control where 0% means no effect; nearly all actives have a fitted effect of over 50% in size
# RGS4 inh = Inhibitors of Regulator of G Protein Signaling (RGS) 4: qHTS. Regulator of G-protein signaling 4 (Homo sapiens), P49798. Transcreener GDP fluorescence polarization, RGS4-accelerated GTP hydrolysis. Potency, µM (highest dose often 114 µM), for the others: at the highest dose activity change, negative = inhibition, usual class: inhibitors. 390,000 tested, 0.039% active; also: % is scaled to controls: 0 for no effect and ±100 for the full control effect; nearly all actives have a fitted effect of over 75% in size
# Target sequence (P49798 whole entry, looked up): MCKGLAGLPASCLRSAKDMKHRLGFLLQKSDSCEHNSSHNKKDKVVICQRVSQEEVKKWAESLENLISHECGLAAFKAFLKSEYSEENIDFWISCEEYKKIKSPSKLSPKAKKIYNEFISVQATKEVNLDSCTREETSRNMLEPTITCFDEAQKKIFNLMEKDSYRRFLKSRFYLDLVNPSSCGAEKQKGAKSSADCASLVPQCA
#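 MLSMR compounds (23 nl, pin-transferred) preincubated 10 min at room temperature with a 500nM (2x) first reagent, then RGS4 at 900nM (2x) plus Transcreener GDP mix added; fluorescence polarization (620/688 nm) read before and after 90 min at 30 °C.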
# PTAP TSG101 blk = qHTS Assay for Iinhibitors of HIV-1 Budding by Blocking the Interaction of PTAP/TSG101; Tumor susceptibility gene 101 protein (Homo sapiens), Q99816; Fluorescence polarization, FITC-PTAP peptide / Tsg101 binding; Potency, µM (highest dose often 115 µM), without a hit: at the highest dose activity change, negative = inhibition, usual class: inhibitors; 340,000 tested, under 10 active; active = well fitted inhibition curve with a large enough effect in the main read-out, with a control signal flat, not every such curve was filed as active; inconclusive = small, poorly fitted or top-dose-only effect, or effect the other way, or a change in a side signal; inactive = no such curve, though single readings can be large or run the other way; also: % of control where 0% means no effect
# Target sequence (Q99816 whole entry, looked up): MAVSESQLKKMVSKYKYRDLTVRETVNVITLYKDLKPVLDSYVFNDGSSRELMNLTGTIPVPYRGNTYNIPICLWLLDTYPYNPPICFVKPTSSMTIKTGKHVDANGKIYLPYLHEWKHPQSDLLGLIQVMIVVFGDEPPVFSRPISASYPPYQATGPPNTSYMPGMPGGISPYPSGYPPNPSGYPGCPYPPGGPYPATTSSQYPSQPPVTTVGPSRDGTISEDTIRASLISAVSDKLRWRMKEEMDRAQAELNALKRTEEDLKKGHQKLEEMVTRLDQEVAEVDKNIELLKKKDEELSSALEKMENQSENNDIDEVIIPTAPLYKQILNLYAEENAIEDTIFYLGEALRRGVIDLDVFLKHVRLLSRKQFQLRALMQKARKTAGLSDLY
#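 Compounds were pin-transferred onto Tsg101 binding domain (10 uM final) in HEPES pH 7.5 buffer, then FITC-PTAP peptide was added at 50 nM final. After 20 min at RT, polarization reported peptide displacement across a qHTS concentration series.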
# SW480 rerep = A quantitative high throughput screen for small molecules that induce DNA re-replication in SW480 colon adenocarcinoma cells; Potency, µM (series often up to 46.1 µM), for inactives: at the highest dose re-replication activation, usual class: activators; SW480 DNA re-replication, Hoechst DNA content imaging, 48 h; 340,000 tested, 1.8% active; also: % of control where 0% means no effect; nearly all actives have a fitted effect of over 55% in size
#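 Per well, 250 cells were exposed to pinned compound for 48 hr. Nuclear DNA was visualised with Hoechst (40 min, 37 C) and total object intensity recorded by fluorescence scanning.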
# * = called active by the depositor; i = inactive; ? = inconclusive; nt = not tested or not shown; ! = not confirmed by another sample. An excerpt weighted towards active compounds, which were near 6.6% of everything screened. Unless noted, calls follow the shape of the dose curve; as a rule, active = well fitted curve in the direction sought with a large enough effect; inconclusive = small, poorly fitted or top-dose-only effect, or another doubt; inactive = no such curve, though single readings can be large; an effect the other way counts as inactive or inconclusive. Potency is read from the fitted curve at half-maximal effect.
SMILES,KB-3-1 cytotox,KB-V1 cytotox,MCF10A rereplic,RGS4 inh,PTAP TSG101 blk,SW480 rerep
COc1ccc(NC(=O)Cc2coc3cc(C)cc(C)c23)c(OC)c1,i,i,nt,-12.2%,nt,nt
O=C(Nc1ccncc1)c1cnn2c1NC(=C1CC1)C=C2C(F)F,i,?,nt,nt,nt,nt
COc1cc2cc(-c3ccc(O)cc3O)nc(C)c2cc1OC,?,6.51µM*,?,-7.4%,1.3%,12.2%
Cc1cnc2c(c1SCC(=O)Nc1ccc(F)cc1F)c(=O)n(C)c(=O)n2C,i,i,nt,-9.9%,nt,nt
Cc1ccc(S(=O)(=O)c2nc(-c3ccccc3Br)oc2N(C)C)cc1,?,?,?,-10.8%,0.9%,?
CCOc1ccccc1NC(=O)c1cc2c(=O)[nH]c3ccccc3c2s1,i,i,nt,-21.2%,nt,nt
O=C(Nc1c[nH]c(=O)[nH]c1=O)c1ccccc1Cl,?,16.4µM*,?,15.1%,-1.9%,-2.1%
CCn1c(SCC(=O)N2CCN(c3ccc(F)cc3)CC2)nnc1-c1ccncc1,i,18.4µM*,-3.4%,25.8%,nt,-9.6%
CCCN(C(=O)Cn1ncc2c([nH]c3ccccc32)c1=O)c1ccc(F)cc1,i,i,nt,24.1%,nt,nt
Cc1coc2c1C(=O)C(=O)c1c-2ccc2c1CCCC2(C)C,6.51µM*,7.31µM*,?,?,-2.0%,7.8%
Cc1ccc(-c2csc(=S)n2CC(=O)OCC(=O)NC(C)C(C)C)cc1 (configuration not stated),i,16.4µM*,?,-3.9%,nt,4.1%
CC(C)Oc1ccc(CNC(=O)CCCn2c(=O)c3cccn3c3ccccc32)cc1,nt,nt,nt,28.1%,nt,nt
Cc1ccc(C2CC(=O)N(Cc3ccccc3F)c3c2c(C)nn3-c2nc(C)cc(C)n2)cc1 (configuration not stated),i,i,nt,8.2%,nt,nt
Cc1nn(Cc2c(Cl)cccc2Cl)c(Cl)c1/C=N/NC(=O)c1cccnc1,i,i,20.6µM*,?,-0.1%,?
COc1ccccc1-c1nnc(NC(=O)c2ccc(S(=O)(=O)N(C)Cc3ccccc3)cc2)o1,?,5.17µM*,?,-46.6%,-1.9%,20.6µM*
O/N=C/c1ccc(OCc2ccccc2)c(Cl)c1,?,?,3.8%,-13.5%,-6.1%,6.0%
CCn1c(COc2ccccc2C)nnc1SCC(=O)CC(=O)Nc1ccccc1OC,i,8.2µM*,?,-9.8%,1.6%,0.2%
CCc1ccc(NC(=O)CSC2=Nc3ccccc3C3=NC(CCC(=O)NCc4cccs4)C(=O)N23)cc1 (configuration not stated),i,i,nt,-1.7%,nt,nt
N#CC1=C(N)N2C(=C(C#N)C13CCN(Cc1ccccc1)CC3)Nc1ccccc12,i,i,28.6%,22.8%,-4.5%,11.7%
COc1cc(/C=C(\C#N)c2nc3ccccc3s2)ccc1OCC(=O)Nc1ccccc1,?,9.2µM*,6.51µM*,-33.2%,?,?
COc1cccc(/C=N/NC(=O)c2cc3cc([N+](=O)[O-])ccc3s2)c1O,?,?,?,?,?,1.84µM*
COc1ccc(CCNC(=O)C(C)n2nc(C)c3sc4ccccc4c3c2=O)c(OC)c1 (configuration not stated),nt,nt,nt,-32.9%,nt,nt
CCN1/C(=C/c2sc(-c3ccccc3C)c[n+]2C)Sc2ccccc21,0.411µM*,?,20.6µM*,-4.3%,-5.6%,?
CC(/C=C/c1ccc(O)cc1)=NNc1ccccc1,i,i,23.1µM*,17.8%,-5.0%,?
C=CCNC(=O)COc1ccc(S(=O)(=O)NC2CCCCC2)cc1,i,i,10.3µM*,4.2%,-7.0%,14.6µM*
SMILES,KB-3-1 cytotox,KB-V1 cytotox,MCF10A rereplic,RGS4 inh,PTAP TSG101 blk,SW480 rerep
CCOc1cc(/C=N/O)cc(Br)c1OCc1ccc(Cl)cc1,i,i,11.2µM*,0.4%,-6.6%,?
COc1ccc(CCNC(=O)CCn2c(=O)c3ccccc3n(Cc3ccccc3C)c2=O)cc1OC,i,i,nt,-10.3%,nt,nt
COc1ccnc(N2CCN(c3cccc(C(F)(F)F)c3)CC2)c1C#N,i,i,20.6µM*,-0.1%,-5.8%,?
O=C(O)c1cccc(NC(=O)C23CC4CC(C2)CC(n2cnc(Cl)n2)(C4)C3)c1,i,?,1.0%,17.6%,-0.6%,-4.3%
O=C(CN1C(=O)/C(=C/c2ccc(C(F)(F)F)cc2)Sc2ccccc21)NCCCN1CCOCC1,i,i,20.6µM*,18.9%,-2.6%,?
COc1c(Br)cc([N+](=O)[O-])c(OC)c1C(=O)NC(=O)Nc1cc(Cl)cc(Cl)c1,?,6.51µM*,?,3.6%,-2.8%,23.9%
COc1ccccc1N1CCN(C(=O)C2c3ccccc3Oc3ccccc32)CC1,1.84µM*,2.59µM*,1.84µM*,10.4%,-4.5%,5.8µM*
O=c1c2ccccc2nc2sc(Nc3cccc(N4CCNCC4)c3)nn12,?,i,nt,nt,nt,nt
CN(C)CCC(=O)c1ccc2c(c1)OCO2,?,i,7.31µM*,?,-8.8%,?
CC[C@]1(O)CC2CN(CCc3c([nH]c4ccccc34)[C@@](C(=O)OC)(c3cc4c(cc3OC)N(C)[C@H]3[C@@](O)(C(=O)OC)[C@H](OC(C)=O)[C@]5(CC)C=CCN6CC[C@]43[C@@H]65)C2)C1 (some centres not stated),0.0231µM*,?,?,nt,nt,0.75µM*
O=C(Oc1c(CN2CCOCC2)cc(Cl)c2cccnc12)c1cccs1,?,?,?,-29.1%,-3.1%,8.2µM*
